# ChEMBL document CHEMBL3988442, “University of Dundee, Small-Polar-MMV Screening Library” (2021)
# Among all 48,000 compounds or so, about 13,000 (27%) showed an effect of 50% or more. This is one part of the list.
# Test system: Wolbachia pipientis
# Test: Anti-Wolbachia Cell-Based Screen
# Format: functional
# Design: scale not given: in the data most compounds retested in dose-response had high values
# Conditions: 5 µM
row,SMILES,Percent Effect
1,CC(COc1ccccc1F)NC(=O)N[C@@H]1C=C[C@H](CO)C1 (some centres not stated),-7.056%
2,O=C(c1ccco1)N1Cc2cnn(CC3CC3)c2C(COCC2CC2)C1 (configuration not stated),105.1%
3,CCCC(=O)N1C[C@@H]2CCN(c3cnccn3)C[C@@H]2C1.O=C(O)C(F)(F)F,107.8%
4,O=C(c1cnc2n1CCCC2)N1CCCC1,17.49%
5,CC(C)c1cc(CNC(=O)N2CCC(Cc3cnn(C)c3)C2)on1 (configuration not stated),2.959%
6,O=C(c1ccccn1)N1CCC(c2nc(O)cc(-c3ccncc3)n2)C1 (configuration not stated),109.3%
7,Cc1cc(C)n2ncc(CN3CCC(n4cc(CCO)nn4)CC3)c2n1,4.389%
8,CNC(=O)C1(CCCc2ccccn2)CCN1Cc1coc(C)n1 (configuration not stated),87.23%
9,Cc1nc(C)n(CC2CN(Cc3cc(C#N)ccc3F)CCO2)n1 (configuration not stated),105.5%
10,CCOc1cc(F)ccc1NC(=O)N(C(C)CS(C)(=O)=O)C1CC1 (configuration not stated),-6.232%
11,CC1=NN(c2ccc(C(=O)N3CCCC(n4ccnc4)C3)cc2)CC1 (configuration not stated),-6.024%
12,Cc1ccc(CC2COCCN(S(C)(=O)=O)C2)nc1 (configuration not stated),84.13%
13,COc1ccc(NC(=O)CSC(F)(F)F)cn1,1.311%
14,CCN1CC2(CC1=O)CN(C(C)=O)CCN(S(=O)(=O)CC)C2 (configuration not stated),-5.362%
15,COc1c(CNC2(c3noc(C)n3)CCC2)c(C(C)C)nn1C.Cl,-8.281%
16,COc1cc(OC)cc(C(=O)NCCCNc2ncccn2)c1,15.23%
17,CCC(=O)N1CCN(C(=O)Nc2cccc(C#N)c2)[C@H]2CS(=O)(=O)C[C@H]21,-1.601%
18,COCCC1(C(=O)O)CCCN(CC(=O)NCCc2ccccc2)C1 (configuration not stated),-1.604%
19,COCCn1ccnc1C1CCCN(c2ncnc3c(C)csc23)C1 (configuration not stated),-8.002%
20,CC(O)c1cccc(-n2c(CCC(=O)O)nc3ccccc32)c1 (configuration not stated),17.57%
21,CCn1ccnc1S(=O)(=O)Cc1ccc(C(N)=O)cc1,-8.81%
22,Cc1ccnn1-c1ccc(C(=O)N2CCCC(n3ccnc3)C2)cc1 (configuration not stated),116.9%
23,COc1cc(C)sc1C(=O)N1CC(c2cccnc2)C1,-11.08%
24,CCN1CC(C(=O)N2CCc3cc(C(N)=O)n(C)c3C2)CC1=O (configuration not stated),10.03%
25,CCOCc1nnc(NCc2ccsc2)o1,-11.46%

row,SMILES,Percent Effect
1,O=C(NCc1cccs1)c1nc2c(o1)CN(c1ncccn1)C2,0.5771%
2,O=C(Nc1cccc(OCc2ccc(F)cc2)c1)C1COCCO1 (configuration not stated),-6.014%
3,CCN(Cc1ccncc1)c1cc(C2CCN2C(C)=O)nc(C)n1 (configuration not stated),128.1%
4,CC(C)c1noc(C(C)N2CCN(Cc3ccccc3C#N)CC2)n1 (configuration not stated),-2.438%
5,COC(=O)c1cccn1C1CCN(Cc2cccc(C(N)=O)c2)CC1,132.6%
6,Fc1ccc2[nH]c(CO[C@H]3CN(CC4CC4)C[C@H]3F)nc2c1,-6.025%
7,CCS(=O)(=O)NCCNCc1ccc(Cl)c2cccnc12,1.555%
8,O=C1NC2(Cc3ccccc31)CN(CC1CCNCC1)C2,115.6%
9,Cc1noc(C)c1CN(C)C(=O)NC(C)c1cccs1 (configuration not stated),-8.281%
10,Cc1nc(C2CCCN(C(=O)c3csc(C)n3)C2)no1 (configuration not stated),-14.77%
11,O=C(NCc1ccco1)N1CCCCC1c1nc(C2CC2)no1 (configuration not stated),74.85%
12,Cc1csc(CN(C)S(=O)(=O)c2ccc(C)c(N(C)C)c2)n1,11.95%
13,CCc1nc(CN2CCCN(CC(=O)Nc3cccnc3)CC2)no1,22.91%
14,CN(Cc1ccco1)C(=O)CN1C(=O)c2cc(Cl)c(Cl)cc2C1=O,81.66%
15,O=C(CNC(=O)C1CC1)NCc1ccc(Cl)s1,12.79%
16,CN(C)C(=O)N1Cc2ccccc2C2(CCN(C3CCOCC3)CC2)C1,-2.498%
17,CN(CC(N)=O)S(=O)(=O)c1ccc(F)cc1Cl,0.3339%
18,Cc1cnn(CCNCC(=O)NC(C)c2ccc3c(c2)OCCO3)c1 (configuration not stated),97.89%
19,Cn1cc(C2CCCN2C(=O)Cn2ccc3ccccc32)cn1 (configuration not stated),10.33%
20,COC1CCN(CCNC(=O)NCC(C)c2cccc(C)c2)CC1 (configuration not stated),5.114%
21,Cc1ccsc1-c1nccn1CCS(C)(=O)=O,-15.8%
22,CN(C)S(=O)(=O)N1CCC(Oc2ccc(C#N)cn2)CC1,-10.68%
23,CCCC(O)CN1CCC(=O)N(C)Cc2cc(F)ccc21 (configuration not stated),92.66%
24,Cc1nc2c(c(N3CCCC(OCc4ccccn4)C3)n1)CCNCC2 (configuration not stated),98.85%
25,CC(C)NS(=O)(=O)c1cc(C(=O)O)cc(-c2ccccc2C#N)c1,4.012%

row,SMILES,Percent Effect
1,CSCCC(=O)N1CCc2c(ncnc2N2CCOCC2)C1,-13.57%
2,Cc1nc(C)n(CC2CCCN2Cc2cn3ccsc3n2)n1 (configuration not stated),1.786%
3,COc1ccccc1CNC(C)c1ccc(-n2ccnc2)cc1.Cl (configuration not stated),2.759%
4,CCC(CC)(CNC(C)=O)NC(C)c1ccccc1 (configuration not stated),1.082%
5,CCc1nc(CN2CCCN(C(=O)c3cnc[nH]3)CC2)cs1,-9.99%
6,CC(C)CN1CCc2[nH]cnc2C12CCN(C(=O)c1cccnc1)CC2,1.531%
7,COCCN1CCn2cc(CN(C)Cc3ccco3)nc2C1,6.66%
8,CN(C)CCN1CC(C(=O)NCc2cccc(-n3cccn3)c2)CC1=O (configuration not stated),7.096%
9,Cc1ncc2c(n1)CN(CC(=O)N1CCc3sccc3C1)CC2,-8.865%
10,Cn1cc(N2CCN(c3ccc(C#N)c(Cl)c3)CC2=O)cn1,-30.5%
11,O=C(O)c1ccc(CC2CCN(Cc3ccc(-c4cc[nH]n4)o3)C2)cc1 (configuration not stated),103.3%
12,CCN1CC(C(=O)NCc2cccnc2-n2cccn2)CC1=O (configuration not stated),124.7%
13,COC(=O)c1ccc(C(=O)NCc2ccc(Br)cc2)cn1,0.8592%
14,CCN1CCC(CC(=O)NCc2cc(C)nn2C)CC1,-11.94%
15,CCCNC(=O)COc1cc(C)c2c(C)nn(-c3ccccc3)c2n1,102.4%
16,Cn1nccc1C1CCN(Cc2cnn(-c3ccccc3)n2)CC1,-1.945%
17,O=C(NCc1ccco1)[C@H]1C[C@@H]2CCN(c3nncs3)C[C@H]2O1.O=C(O)C(F)(F)F,106%
18,Cc1nc(CSCCC(=O)NCc2ccc(-n3cncn3)nc2)cs1,103.5%
19,CCn1cnnc1CNC(=O)N1CCN(c2ccc(OC)cc2)CC1,88.94%
20,O=C(NC1CC1)C1CCN(c2nc3nc[nH]c(=O)c3s2)CC1,99.33%
21,Cn1nc(CNC(=O)c2ccc(Cl)cc2)c2c1CCOC2,-28.17%
22,CN(C)S(=O)(=O)N1CC(c2nc(-c3ccsc3)no2)C1,-5.352%
23,Cc1ccc(CNS(=O)(=O)CCCC#N)cc1F,111.5%
24,Cc1ccc(NS(=O)(=O)c2cc(C(=O)O)oc2C)c(Br)c1,0.9383%
25,Cc1cnn(CC2CN(Cc3nccn3C)CCO2)c1 (configuration not stated),-4.713%

row,SMILES,Percent Effect
1,CCc1nnc2n1CCN(C(=O)c1cc3cc(F)ccc3[nH]1)C2,1.688%
2,CN(CC1CCOC1)S(=O)(=O)c1cccc(C(=O)N2CCOCC2)c1 (configuration not stated),110.2%
3,CCc1nc(CCNC(=O)NC2CCC(=O)N(C)C2)sc1C (configuration not stated),-4.769%
4,CCc1nnsc1C(=O)NC1CCN(c2ccccn2)CC1,-15.93%
5,O=C(c1coc(CN2CCN(c3ccccc3F)CC2)n1)N1CC=CC1,-19.74%
6,CCN1CCN(C2CCN(Cc3c(C)noc3C)CC2)C1=O,-0.1089%
7,O=C(c1cccc2c1OCCO2)N1CCCC(n2ccnc2)C1 (configuration not stated),-8.704%
8,CCOC(=O)c1n[nH]cc1CN1CCOC(Cc2ccc(OC)cc2)C1 (configuration not stated),-36.24%
9,Cc1ccccc1C(CNc1ncnc2c1CCNCC2)N(C)C (configuration not stated),105.5%
10,O=C1N(C2CCCCC2)C[C@H]2CN(C3CCC3)CCN12,-8.618%
11,Cc1nc(CN2CCC3(C2)CN(Cc2ccco2)C3)cs1,129%
12,Cc1ccc2[nH]c(=O)c(CN(C)Cc3cc(C4CC4)[nH]n3)cc2c1,-5.439%
13,CC(C)(C)OC(=O)Cn1cccc(S(=O)(=O)N2CCCC2)c1=O,1.983%
14,O=C(c1cccnc1)N1CCC(Oc2cccc(C(F)(F)F)c2)CC1,6.335%
15,Cc1nc2cc(O)nn2c(C)c1CCC(=O)NCc1cc(Br)cs1,111.2%
16,CC(c1cccnc1)N(C)C(=O)NCCOc1ccc(C#N)cc1 (configuration not stated),102.9%
17,CC(C)c1n[nH]c(C(=O)Nc2cc[nH]n2)c1Br,-7.047%
18,COCC(=O)N1CCC2(CC1)NC(=O)[C@H]1CN(C(=O)N(C)C)C[C@H]12,-27.95%
19,COCC(C)NC(=O)CN1CCC2(CC1)OCCO2 (configuration not stated),-2.993%
20,O=C([C@@H]1CCCO1)N1CCN(Cc2ccncc2)c2ncccc2C1,98.82%
21,COc1ccccc1C(=O)NCc1n[nH]c(C)n1,3.11%
22,CC(=O)Nc1nc(C(=O)Nc2ccc(F)cc2)cs1,-0.1776%
